From PubChem
In the library only some 2.3% were active in any assay of this set; here they are far more common.
CHT allo act = CHT positive allosteric modulators, primary screen, cell-based, membrane potential dye, choline EC20. CHT-expressing cells; stronger effect = higher value; LV-AA mutant CHT in HEK293 cells. AID 488977, 2010. B-score at 10 µM. actives 0.49% (n = 310,000). High affinity choline transporter 1 (Homo sapiens), Q9GZV3;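 active = initial fluorescence not abnormally high and integrated response B-score, plate-corrected, over 3 SD above library mean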
TMEM16A inh = TMEM16A chloride channel inhibitors, primary screen, cell-based, HTS; HEK293 TMEM16A/YFP iodide influx fluorescence, ionomycin; AID 588511, 2011; actives 1.2% (n = 310,000); normalized B-score (activity score, 25-100; higher = stronger inhibition) at 10 µM; Anoctamin-1 (Mus musculus), Q8BHY3;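 active = ratio plate-corrected score three or more library SD toward inhibition, starting fluorescence score within five deviations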;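 note: score derived from kinetic fluorescence span divided by baseline fluorescence per well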
Target sequence (Q8BHY3 whole entry, looked up): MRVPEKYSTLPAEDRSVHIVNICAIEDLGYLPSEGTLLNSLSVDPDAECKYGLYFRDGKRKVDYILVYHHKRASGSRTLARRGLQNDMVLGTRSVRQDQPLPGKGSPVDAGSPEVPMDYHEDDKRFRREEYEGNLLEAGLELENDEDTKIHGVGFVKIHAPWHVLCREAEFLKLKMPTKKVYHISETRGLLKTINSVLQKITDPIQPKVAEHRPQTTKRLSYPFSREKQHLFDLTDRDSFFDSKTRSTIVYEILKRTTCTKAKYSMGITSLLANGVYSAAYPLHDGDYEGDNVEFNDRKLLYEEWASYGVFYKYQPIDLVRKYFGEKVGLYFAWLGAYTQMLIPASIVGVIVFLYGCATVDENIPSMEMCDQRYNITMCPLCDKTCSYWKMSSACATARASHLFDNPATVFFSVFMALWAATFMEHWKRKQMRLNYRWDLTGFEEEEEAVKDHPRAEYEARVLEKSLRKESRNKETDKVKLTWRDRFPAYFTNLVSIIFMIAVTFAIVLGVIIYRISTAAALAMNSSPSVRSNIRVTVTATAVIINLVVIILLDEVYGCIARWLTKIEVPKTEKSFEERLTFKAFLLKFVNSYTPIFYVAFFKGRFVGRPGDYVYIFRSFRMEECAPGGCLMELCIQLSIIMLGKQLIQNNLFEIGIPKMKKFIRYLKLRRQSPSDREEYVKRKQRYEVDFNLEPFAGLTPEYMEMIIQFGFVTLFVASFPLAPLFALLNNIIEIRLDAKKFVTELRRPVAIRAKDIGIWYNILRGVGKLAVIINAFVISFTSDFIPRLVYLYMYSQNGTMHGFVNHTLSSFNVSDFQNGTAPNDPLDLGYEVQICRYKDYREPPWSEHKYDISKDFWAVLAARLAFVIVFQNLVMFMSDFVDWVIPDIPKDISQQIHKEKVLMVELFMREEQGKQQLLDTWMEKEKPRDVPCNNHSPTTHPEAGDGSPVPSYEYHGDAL
ANO1 activ = TMEM16A chloride channel activators or potentiators, primary screen, cell-based, HTS; AID 623877, 2012; HEK293 TMEM16A/YFP-H148Q/I152L, iodide quench fluorescence; stronger effect = lower value; B-score at 10 µM; Anoctamin-1 (Mus musculus), Q8BHY3; actives 0.3% (n = 340,000);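 active = fluorescence-ratio B-score plate-corrected deviation score at least 3 library SD below zero, with starting fluorescence score within 5 deviations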;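 note: channel opened by trigger with iodide after compound preincubation; score built on the fluorescence ratio of max minus min over baseline; more negative score means more quench and so TMEM16A activation or potentiation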
CHT inh = inhibitors of human choline transporter CHT; CHT-expressing cells, membrane potential dye, choline response; stronger effect = lower value; B-score at 10 µM; actives 0.86% (n = 310,000); AID 488975, 2010;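 active = B-score over 3 SD under the library average, and starting fluorescence ratio not unusually high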;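 note: choline stimulus applied at its EC90 after an EC20 pre-addition; B-score computed on integrated fluorescence ratio after choline addition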
TMEM16A reconf = TMEM16A chloride channel inhibitors, confirmation, cell-based, re-confirmation | shares compounds with TMEM16A inh | HEK293 TMEM16A/YFP-H148Q, iodide quench fluorescence; ionomycin added to raise cell calcium | inhibition, % at 10 µM | actives 39% (n = 2,300) | AID 652189, 2013;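 active = mean duplicate percent inhibition, scaled so buffer wells are 0 and the reference blocker 100, over three buffer SD above buffer mean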
TMEM16A Ca cntr = calcium mobilization in TMEM16A/YFP HEK293 cells, confirmation, counter-screen for TMEM16A inhibitor project. shares compounds with TMEM16A inh. Fluo4 calcium mobilization. calcium response (% of ionomycin), % at 10 µM. actives 2% (n = 2,300);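 active = duplicate-averaged calcium signal over 20% of the ionomycin maximum, relative to buffer baseline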;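 note: each well's signal is peak minus trough fluorescence divided by its pre-addition baseline; 0% = buffer wells and 100% = ionomycin wells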
Parental YFP cnt = iodide YFP quench changes in parental YFP-HEK293, counter-screen for TMEM16A inhibitor project, cell-based | shares compounds with TMEM16A inh | 2,300 tested, under 10 active | YFP ratio F(max-min)/F0 at 10 µM | ionomycin;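 active = yellow fluorescent protein signal ratio exceeding the buffer control mean by over 5 SD of those controls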;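 note: ratio is mean of duplicate wells from kinetic YFP trace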
ClC-1 inh = ClC-1 chloride channel inhibition, selectivity assay for TMEM16A inhibitor project, cell-based, voltage-dependent ClC-1; shares compounds with TMEM16A inh; CHO ClC-1-YFP, iodide influx fluorescence quench; iodide control reads 0, buffer control 100; ratio percent, % at 10 µM; 2,300 tested, under 10 active; AID 652236, 2013;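 active = duplicate-mean ratio percent above the mean of iodide-only control wells, which defines zero, plus 5 of their SD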;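 note: higher percent means stronger block of ClC-1 iodide influx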
* hit, by the source's call; i = inactive; . = no result given.

SMILES	CHT allo act	TMEM16A inh	ANO1 activ	CHT inh	TMEM16A reconf	TMEM16A Ca cntr	Parental YFP cnt	ClC-1 inh
CCN(CC)S(=O)(=O)c1cc(-c2nnc(-c3ccc(Br)cc3)o2)ccc1Cl	i	25*	i	i	i	i	-0.86	-12
COc1ccc2nc(NCc3ccc(OC)c(OC)c3OC)sc2c1	.	.	i	.	.	.	.	.
CC(=O)Nc1cccc(NC(=O)CSc2ncc(-c3ccc(Cl)cc3)n2Cc2ccco2)c1	i	100*	i	i	32%*	i	-0.96	-16
O=C(CCSc1nc(-c2ccco2)cc(C(F)(F)F)n1)NCc1cccs1	i	i	i	i	.	.	.	.
Cc1ccc(C)c(S(=O)(=O)C(C#N)c2nc3ccccc3nc2N2CCOCC2)c1 (stereo not given)	i	25*	i	i	22%*	i	-0.89	-14
CN(CC(=O)Nc1ccccc1N1CCCC1)S(=O)(=O)c1ccc(F)cc1	i	i	i	i	.	.	.	.
CCOC(=O)C1CCN(C(=O)c2ccc(OCC(=O)Nc3cccc(C(F)(F)F)c3)cc2)CC1	i	i	i	i	.	.	.	.
O=C(CCc1ccco1)CCc1ccco1	.	.	i	.	.	.	.	.
CN(C)S(=O)(=O)c1cc(NC(=O)COC(=O)Cc2cccc3ccccc23)ccc1Cl	i	25*	i	i	i	i	-0.94	-4
Cc1noc(C)c1COc1cccc(C(=O)NCCc2c[nH]c3ccccc23)c1	i	25*	i	i	i	i	-1.1	-3
Cc1cc(C(=O)CCC(=O)NCC(=O)Nc2c(C)cccc2C)c(C)s1	.	.	i	.	.	.	.	.
Cc1nn(S(=O)(=O)c2ccc(Cl)cc2)c(C)c1Sc1ccc([N+](=O)[O-])cc1	i	i	i	i	.	.	.	.
CC(=O)c1ccc(NC(=O)N2CCN(c3ccc(C)cc3)C(C)C2)cc1 (stereo not given)	i	25*	i	i	i	i	-0.88	-4
O=C(/C=C/c1cccc([N+](=O)[O-])c1)OCC1CCCO1 (stereo not given)	i	i	i	i	.	.	.	.
O=C(NC1CC1)c1cccc(NC(=O)C2CCN(S(=O)(=O)c3cccc(C(F)(F)F)c3)CC2)c1	.	.	i	.	.	.	.	.
CNC(=S)N(Cc1ccc(OC)cc1)C1CC(=O)N(c2ccc(Cl)cc2)C1=O (stereo not given)	i	i	i	i	28%*	i	-0.96	-4
CC(C)CC(=O)NC(=S)NNC(=O)c1ccc([N+](=O)[O-])cc1	i	i	i	i	.	.	.	.
Cc1nnc(SCCn2c(N3CCCCC3)nc3c2c(=O)n(C)c(=O)n3C)s1	i	i	i	i	.	.	.	.
O=C(O)CCC(=O)Nc1cccc(-c2nc3ccccc3o2)c1	i	i	i	i	.	.	.	.
O=C(N/N=C/c1c[nH]c2ccccc12)C1CC1c1ccccc1 (stereo not given)	i	25*	i	i	46%*	i	-0.69	-10
COC(=O)Cn1cc(C(=O)OC)c2ccccc21	i	i	i	i	.	.	.	.
CCc1cc(C(=O)COc2ccc(F)cc2)c(O)cc1O	i	100*	i	i	20%*	i	-0.8	-4
COc1cc([N+](=O)[O-])ccc1NC(=O)COC(=O)CCS(=O)(=O)c1ccc(C)cc1	i	i	i	i	.	.	.	.
O=C(NC1CCCC1)C(c1ccncc1)N(Cc1ccccc1)C(=O)c1ccc(-c2ccccc2)[nH]1 (stereo not given)	i	i	i	i	.	.	.	.
CCC(C(=O)OCC(=O)Nc1ccc(Cl)c(S(=O)(=O)N(C)C)c1)c1ccccc1 (stereo not given)	i	25*	i	i	20%*	i	-1.2	-6
SMILES	CHT allo act	TMEM16A inh	ANO1 activ	CHT inh	TMEM16A reconf	TMEM16A Ca cntr	Parental YFP cnt	ClC-1 inh
Cc1cc(SC(C)C(=O)Nc2ncc(Cl)cc2Cl)nc2ccccc12 (stereo not given)	i	i	i	i	.	.	.	.
Cc1[nH]c2ccccc2c1C(=O)C(C)OC(=O)C1CCC1 (stereo not given)	i	i	i	i	.	.	.	.
C[n+]1ccn(CC(=O)c2ccc(Br)cc2)c1	i	i	i	i	.	.	.	.
O=C(O)CNC(=O)C1(NC(=O)OCc2ccccc2)CCCC1	.	.	i	.	.	.	.	.
Cn1c(CCN2CCCCC2)nc2cc(NC(=O)COc3ccc(Cl)cc3)ccc21	i	i	i	i	.	.	.	.
Cn1nc(C(F)(F)F)c(C#N)c1N1CCN(c2ccc(F)cc2)CC1	i	25*	i	i	i	i	-1.3	-12
O=C(CSc1ccc([N+](=O)[O-])cc1)Nc1nnc(C2CC2)s1	.	.	i	.	.	.	.	.
Cc1ccc(OCCSc2ncnc3nc[nH]c23)cc1	i	25*	i	i	i	i	-1.1	-12
Nc1nn(S(=O)(=O)c2cccc3nsnc23)cc1-c1ccc(Br)cc1	i	25*	i	i	i	i	-1	2
COc1cc(NS(=O)(=O)c2ccc(N/C=C(\C#N)c3nc4cc(Cl)ccc4o3)cc2)nc(OC)n1	i	100*	i	i	i	i	-0.97	-18
COCCN(CC(=O)Nc1ccccc1C(F)(F)F)C(=O)/C=C/c1ccc2ccccc2n1	.	.	i	.	.	.	.	.
Cc1cc(C(=O)Cn2nnc(-c3ccc(Cl)cc3)n2)c(C)n1CC1CCCO1 (stereo not given)	i	25*	i	i	22%*	i	-0.85	-12
CC1=C(C(=O)Nc2ccccc2)C(c2ccncc2)C(C#N)=C(SCC(=O)Nc2ccccc2)N1 (stereo not given)	i	i	i	i	.	.	.	.
O=C(Nn1c(-c2ccc(Br)cc2)nc2ccccc2c1=O)c1ccc([N+](=O)[O-])cc1	i	25*	i	i	i	i	-1.1	-8
